In all, about 17,000 compounds went through this assay and about 220 (1.3%) were called active.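 The calls were made as follows: active = spot fluorescence over background significantly raised, with a chance value under 7% in all four replicate spots of the compound; inactive = the rest.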 The entries come from a sample that favours actives as a whole.
target: Nuclear factor NF-kappa-B p105 subunit (Homo sapiens) (UniProt P19838); test: small molecules binding NF-kappa-B p105/p50 – biochemical, small molecule microarray, anti-His fluorescence, primary screen (AID 624139);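 also: probe protein is his-tagged human p50 processed subunit at 1 µg/ml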
Sequence (P19838 1-433 limits assumed): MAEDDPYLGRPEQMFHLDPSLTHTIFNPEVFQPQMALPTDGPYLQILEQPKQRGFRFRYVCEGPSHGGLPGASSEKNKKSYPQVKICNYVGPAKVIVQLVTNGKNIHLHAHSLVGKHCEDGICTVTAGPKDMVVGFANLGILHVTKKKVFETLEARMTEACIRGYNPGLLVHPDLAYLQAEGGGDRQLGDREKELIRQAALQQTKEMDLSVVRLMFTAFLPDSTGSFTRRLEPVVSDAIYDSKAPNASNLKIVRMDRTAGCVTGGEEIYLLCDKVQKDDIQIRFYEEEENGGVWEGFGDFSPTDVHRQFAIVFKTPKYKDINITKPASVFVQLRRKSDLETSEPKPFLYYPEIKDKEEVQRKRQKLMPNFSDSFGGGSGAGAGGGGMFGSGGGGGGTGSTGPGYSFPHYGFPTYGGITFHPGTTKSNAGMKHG

Row | SMILES | outcome
1 | O=C(N1CCCCC1)[C@@]1(CCS(=O)(=O)c2ccccc2)N=C(c2ccc(OCCCO)cc2)O[C@H]1c1ccccc1 | inactive
2 | CNC[C@H]1Oc2ccc(N(C)C)cc2CC(=O)N([C@@H](C)CO)C[C@@H]1C | inactive
3 | O=C(Cn1c(-c2ccccn2)nc2ccccc21)NCCN1CCOCC1 | inactive
4 | COc1ccc(NC(=O)O[C@H]2[C@H](OC(=O)Nc3ccc4c(c3)OCO4)[C@@H](OC(=O)Nc3ccc4c(c3)OCO4)[C@@H](OC)O[C@@H]2CO)cc1 | inactive
5 | CCCCc1nn(-c2ccccc2C(F)(F)F)c(=O)n1Cc1ccc(-c2ccccc2S(=O)(=O)NC(=O)c2sccc2C)cc1 | active
6 | N#Cc1c(SCC(=O)Nc2ccccc2)ncc2cc3ccccc3nc12 | inactive
7 | C[C@@H]1CN([C@H](C)CO)C(=O)Cc2cc(NC(=O)CCN3CCOCC3)ccc2O[C@H]1CN(C)Cc1ccncc1 | inactive
8 | CC(C)NC(=O)Nc1ccc2c(c1)CC(=O)N([C@@H](C)CO)C[C@@H](C)[C@H](CN(C)Cc1ccc(C(F)(F)F)cc1)O2 | inactive
9 | C[C@@H]1CCCCO[C@H](CN(C)S(=O)(=O)c2cccs2)[C@@H](C)CN([C@@H](C)CO)C(=O)c2cc(NC(=O)Nc3ccc4c(c3)OCO4)ccc2O1 | inactive
10 | C[C@@H]1CN([C@@H](C)CO)C(=O)c2cc(NS(=O)(=O)c3ccccc3)ccc2O[C@@H](C)CCCCO[C@H]1CN(C)C(=O)C1CCCCC1 | inactive
11 | O=C(CNS(=O)(=O)c1cccc(C(F)(F)F)c1)Nc1ccccc1F | inactive
12 | CC(C)NC(=O)Nc1ccc2c(c1)C(=O)N([C@H](C)CO)C[C@@H](C)[C@H](CN(C)S(C)(=O)=O)O2 | inactive
13 | CC(C)NC(=O)N(C)C[C@H]1OCCCC[C@H](C)Oc2ccc(NC(=O)CCC(F)(F)F)cc2C(=O)N([C@H](C)CO)C[C@H]1C | inactive
14 | C[C@@H]1CCCCO[C@@H](CN(C)C(=O)Nc2ccc(F)cc2)[C@H](C)CN([C@@H](C)CO)C(=O)c2cc(NS(=O)(=O)c3ccccc3)ccc2O1 | inactive
15 | Cc1cccc(NC(=O)CN2C(=O)CNC2=O)c1 | inactive
16 | C[C@@H]1CN([C@H](C)CO)C(=O)c2cc(N(C)C)ccc2O[C@@H](C)CCCCO[C@@H]1CN(C)C(=O)CCCN(C)C | inactive
17 | COc1ccc(C#Cc2ccc3c(c2)[C@]2(C(=O)N3)[C@H](c3ccccc3OCCO)N3[C@H](c4ccccc4)[C@H](c4ccccc4)OC(=O)[C@H]3[C@@H]2C(=O)N2CCCCCCC2)cc1 | active
18 | O=C(Nc1cccc(OCC(=O)N2CCOCC2)c1)C1CCCCC1 | inactive
19 | C[C@@H]1CN([C@H](C)CO)C(=O)c2cccc(NS(C)(=O)=O)c2O[C@@H]1CN(C)S(=O)(=O)c1cccs1 | inactive
20 | C[C@@H]1CN([C@@H](C)CO)C(=O)Cc2cc(NC(=O)NC3CCCCC3)ccc2O[C@H]1CN(C)C(=O)Nc1ccc(C(F)(F)F)cc1 | inactive
21 | C[C@@H]1CN([C@H](C)CO)C(=O)Cc2cc(NS(=O)(=O)c3cccs3)ccc2O[C@H]1CN(C)C(=O)Nc1ccc2c(c1)OCO2 | inactive
22 | C[C@H](CO)N1C[C@H](C)[C@@H](CN(C)C(=O)NC2CCCCC2)Oc2c(NC(=O)Nc3ccc(F)cc3)cccc2C1=O | inactive
23 | COCCCNC(=O)[C@@]1(C)c2ccccc2C(=O)N(Cc2ccc(OC(F)(F)F)cc2)[C@H]1c1ccc(CO)cc1 | inactive

Row | SMILES | outcome
24 | C[C@H](CO)N1C[C@H](C)[C@H](CN(C)S(=O)(=O)c2cn(C)cn2)Oc2c(NC(=O)C3CCOCC3)cccc2C1=O | inactive
25 | C[C@@H]1CN([C@@H](C)CO)C(=O)CCCn2cc(nn2)CO[C@H]1CN(C)S(=O)(=O)c1ccc(-n2cccn2)cc1 | inactive
26 | Cc1noc(C)c1S(=O)(=O)Nc1ccc2c(c1)C(=O)N([C@@H](C)CO)C[C@@H](C)[C@H](CN(C)C(=O)NC(C)C)OCCCC[C@@H](C)O2 | active
27 | O=C1CC(C(=O)Nc2cccc(C(=O)O)c2)C(c2ccccc2)O1 (stereo not drawn) | inactive
28 | C[C@H](CO)N1C[C@H](C)[C@@H](CN(C)C(=O)Nc2ccccc2)Oc2ccc(NC(=O)C3CC3)cc2CC1=O | inactive
29 | COc1ccc(NC(=O)N(C)C[C@@H]2OCCCC[C@@H](C)Oc3ccc(N(C)C)cc3C(=O)N([C@H](C)CO)C[C@@H]2C)cc1 | inactive
30 | C[C@H](CO)N1C[C@H](C)[C@H](CN(C)S(=O)(=O)c2cn(C)cn2)OCCCC[C@H](C)Oc2ccc(N(C)C)cc2C1=O | inactive
31 | C[C@H](CO)N1C[C@H](C)[C@H](CN(C)C(=O)NC2CCCCC2)Oc2ccc(NC(=O)c3ccncc3)cc2CC1=O | inactive
32 | C[C@H](CO)N1C[C@H](C)[C@@H](CN(C)C)OCCCC[C@H](C)Oc2ccc(NC(=O)C3CCCCC3)cc2C1=O | inactive
33 | C[C@@H]1CN([C@@H](C)CO)C(=O)c2cc(NS(=O)(=O)c3cn(C)cn3)ccc2O[C@@H]1CN(C)C(=O)NC1CCCCC1 | inactive
34 | C[C@@H]1CN([C@@H](C)CO)C(=O)c2cc(NC(=O)Nc3ccc4c(c3)OCO4)ccc2O[C@@H](C)CCCCO[C@@H]1CN(C)Cc1ccccc1 | inactive
35 | CNC[C@@H]1Oc2c(NC(=O)C3CCOCC3)cccc2C(=O)N([C@@H](C)CO)C[C@H]1C | inactive
36 | COc1ccc(S(=O)(=O)N(C)C[C@H]2Oc3ccc(NC(=O)CCC(F)(F)F)cc3CC(=O)N([C@H](C)CO)C[C@@H]2C)cc1 | inactive
37 | C[C@H]1CN([C@@H](C)CO)C(=O)Cc2cc(NC(=O)Nc3ccc(F)cc3)ccc2O[C@@H]1CN(C)C(=O)NC1CCCCC1 | inactive
38 | COc1ccc(C#Cc2ccc3c(c2)[C@]2(C(=O)N3)[C@H](C(=O)N3CCc4cc(OC)c(OC)cc4C3)[C@H]3C(=O)O[C@H](c4ccccc4)[C@H](c4ccccc4)N3[C@@H]2c2ccc(O)cc2)cc1 | active
39 | C[C@@H]1CN([C@H](C)CO)C(=O)Cc2cc(NS(=O)(=O)c3ccc(Cl)cc3)ccc2O[C@@H]1CN(C)S(=O)(=O)c1ccc(Cl)cc1 | inactive
40 | C[C@@H]1CN([C@H](C)CO)C(=O)c2cccc(NS(=O)(=O)c3ccc(Cl)cc3)c2O[C@@H]1CN(C)C(=O)Nc1cccc2ccccc12 | inactive
41 | C[C@@H]1CCCCO[C@H](CN(C)C)[C@@H](C)CN([C@H](C)CO)C(=O)c2cc(N(C)C)ccc2O1 | inactive
42 | C[C@@H]1CCCCO[C@@H](CN(C)C(=O)Nc2ccccc2)[C@@H](C)CN([C@@H](C)CO)C(=O)c2cc(N(C)C)ccc2O1 | inactive
43 | COc1ccc(S(=O)(=O)N(C)C[C@@H]2Oc3ccc(NC(=O)Cc4cn(C)c5ccccc45)cc3C(=O)N([C@H](C)CO)C[C@H]2C)cc1 | inactive
44 | CCC1(C)C(=O)C=C2C(=COC(C)=C2C)C1O (stereo not drawn) | inactive
45 | C[C@@H]1CCCCO[C@H](CN(C)C(=O)Nc2ccccc2)[C@H](C)CN([C@H](C)CO)C(=O)c2cc(NC(=O)Nc3ccccc3)ccc2O1 | inactive
46 | Cc1noc(C)c1S(=O)(=O)Nc1ccc2c(c1)C(=O)N([C@H](C)CO)C[C@@H](C)[C@H](CN(C)C(=O)NC(C)C)OCCCC[C@@H](C)O2 | inactive

Row | SMILES | outcome
47 | O=c1[nH]c(CSCCO)nc2c1C1(CCCCC1)Cc1ccccc1-2 | inactive
48 | C[C@@H]1CN([C@@H](C)CO)C(=O)Cc2cc(NC(=O)Cc3ccccc3)ccc2O[C@@H]1CN(C)C(=O)Nc1ccc2c(c1)OCO2 | inactive
49 | C[C@H](CO)N1C[C@H](C)[C@@H](CN(C)C(=O)Nc2cccc3ccccc23)OCCCC[C@H](C)Oc2ccc(N(C)C)cc2C1=O | active
50 | C[C@H](CO)N1C[C@H](C)[C@H](CN(C)C(=O)Nc2ccccc2C(F)(F)F)OCc2cn(nn2)CCCC1=O | inactive
51 | C[C@@H]1CN([C@H](C)CO)C(=O)CCCn2nncc2CO[C@@H]1CN(C)C | inactive
52 | C[C@@H]1CCCCO[C@H](CN(C)C(=O)C2CCCCC2)[C@@H](C)CN([C@@H](C)CO)C(=O)c2cc(NC(=O)Nc3ccccc3)ccc2O1 | active
53 | C[C@H](CO)N1C[C@H](C)[C@@H](CN(C)C)Oc2ccc(N(C)C)cc2C1=O | inactive
54 | Cc1cc(C(=O)Nc2cccc3c2O[C@H](CN(C)C(=O)Nc2ccccc2)[C@@H](C)CN([C@H](C)CO)C3=O)n(C)n1 | inactive
55 | C[C@H](CO)N1C[C@H](C)[C@H](CN(C)C(=O)CCC(F)(F)F)OCCCC[C@H](C)Oc2ccc(NS(C)(=O)=O)cc2C1=O | inactive
56 | C[C@@H]1CN([C@@H](C)CO)C(=O)c2cc(NS(C)(=O)=O)ccc2O[C@@H](C)CCCCO[C@@H]1CN(C)S(=O)(=O)c1cn(C)cn1 | inactive
57 | COc1ccc(NC(=O)Nc2cccc3c2O[C@H](CN(C)S(=O)(=O)c2cccs2)[C@H](C)CN([C@@H](C)CO)C3=O)cc1 | inactive
58 | O=C(C1=C[C@H](c2coc3ccccc3c2=O)C[C@H](OCc2ccc(CO)cc2)O1)N1CCOCC1 | inactive
59 | O=C(c1ccc(F)cc1)C1CCN(CCCCc2ccccc2)CC1 | inactive
60 | C[C@@H]1CN([C@H](C)CO)C(=O)Cc2cc(NC(=O)Cc3ccccc3)ccc2O[C@H]1CN(C)S(=O)(=O)c1cccs1 | inactive
61 | Cc1ccc(C(=O)NCCNS(=O)(=O)c2ccccc2)cc1 | inactive
62 | Cc1noc(C)c1NC(=O)Nc1ccc2c(c1)CC(=O)N([C@H](C)CO)C[C@H](C)[C@H](CN(C)C(=O)NC(C)C)O2 | inactive
63 | C[C@@H]1CCCCO[C@@H](CN(C)Cc2ccc(Cl)c(Cl)c2)[C@@H](C)CN([C@@H](C)CO)C(=O)c2cc(NS(C)(=O)=O)ccc2O1 | inactive
64 | O=C(CS(=O)(=O)c1ccccc1)Nc1ccc2c(c1)OCCO2 | inactive
65 | C[C@@H]1CCCCO[C@H](CN(C)C(=O)CCCN(C)C)[C@@H](C)CN([C@@H](C)CO)C(=O)c2cc(NC(=O)c3ccncc3)ccc2O1 | inactive
66 | COC(=O)C(CC#Cc1ccc2c(c1)[C@]1(C(=O)N2)[C@H](c2ccc(O)cc2)N2[C@H](c3ccccc3)[C@H](c3ccccc3)OC(=O)[C@H]2[C@@H]1C(=O)NC[C@H](O)c1ccccc1)C(=O)OC | inactive
67 | COC(=O)C1=C[C@@H](O)[C@@H](O)[C@H](O[C@@H]2O[C@H](CO)[C@@H](O)[C@H](O)[C@H]2OC(=O)/C=C/c2ccccc2)C1 | inactive
68 | C[C@@H]1CN([C@H](C)CO)C(=O)c2cc(NC(=O)Nc3ccc4c(c3)OCO4)ccc2O[C@@H]1CN(C)C(=O)Nc1ccc(F)cc1 | inactive

— PubChem BioAssay AID624139 (Broad Institute, 2012)
